Data as given in ChEMBL document CHEMBL2218924, “A broad activity screen in support of a chemogenomic map for kinase signalling research and drug discovery” (Biochem J, 2013).

Each compound was assayed against T1, Tyrosine-protein kinase Tec (Homo sapiens) (UniProt P42680). Settings: at 1 µM.
T1 sequence (whole entry): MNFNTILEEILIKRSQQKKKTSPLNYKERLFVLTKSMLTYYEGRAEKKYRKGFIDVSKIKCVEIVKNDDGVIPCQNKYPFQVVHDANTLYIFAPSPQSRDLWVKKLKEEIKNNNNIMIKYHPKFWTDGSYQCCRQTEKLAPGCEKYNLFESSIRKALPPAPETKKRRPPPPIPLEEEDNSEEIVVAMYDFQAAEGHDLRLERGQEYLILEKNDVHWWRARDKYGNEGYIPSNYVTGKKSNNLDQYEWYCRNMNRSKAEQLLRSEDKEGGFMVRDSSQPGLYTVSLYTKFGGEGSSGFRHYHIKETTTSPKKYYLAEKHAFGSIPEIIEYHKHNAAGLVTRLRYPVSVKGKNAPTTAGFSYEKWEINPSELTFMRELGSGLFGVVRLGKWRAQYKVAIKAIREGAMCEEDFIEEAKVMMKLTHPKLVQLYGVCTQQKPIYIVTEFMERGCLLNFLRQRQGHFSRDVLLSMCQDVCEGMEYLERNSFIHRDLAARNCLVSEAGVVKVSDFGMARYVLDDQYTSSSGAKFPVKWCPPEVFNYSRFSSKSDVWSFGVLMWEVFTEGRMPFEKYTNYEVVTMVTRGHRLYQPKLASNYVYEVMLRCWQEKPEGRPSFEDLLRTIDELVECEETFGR

| SMILES | residual activity [%] |
| --- | --- |
| COC(=O)[C@@]1(O)C[C@H]2O[C@]1(C)n1c3ccccc3c3c4c(c5c6ccccc6n2c5c31)C(=O)NC4 | 3 |
| COc1cc2ncnc(Nc3ccc(OCc4ccccc4)cc3)c2cc1OC | 107 |
| O=C1NC(=O)c2c1c1c3ccccc3n3c1c1c2c2ccccc2n1C1CCC3O1 | 66 |
| CCn1cnc2c(Nc3cccc(Cl)c3)nc(N[C@@H]3CCCC[C@@H]3N)nc21 | 39 |
| CC(C)[C@H](CO)Nc1nc(Nc2cccc(Cl)c2)c2ncn(C(C)C)c2n1 | 63 |
| O=[N+]([O-])/C=C/c1ccc2c(c1)OCO2 | 89 |
| CCc1nc(-c2ccc(OC)cc2)[nH]c1-c1ccncc1 | 102 |
| O=c1[nH]c2ccccc2n1C1CCN(Cc2ccc(-c3nc4cc5[nH]cnc5cc4nc3-c3ccccc3)cc2)CC1 | 95 |
| C[S+]([O-])c1ccc(-c2nc(-c3ccc(F)cc3)c(-c3ccncc3)[nH]2)cc1 (configuration not stated) | 94 |
| O=C1Nc2ccc3ncsc3c2/C1=C/c1c[nH]cn1 | 91 |
| COc1cc(OC)c(/C=C2\C(=O)Nc3ccccc32)c(OC)c1 | 98 |
| COc1ccc2c(c[n+](C)c3c4cc5c(cc4ccc23)OCO5)c1OC | 86 |
